Records with an inconclusive call do not appear. Active and inactive are the calls of the source. Calls follow the shape of the dose curve; as a rule, active = well fitted cell-killing curve with a large enough effect; inconclusive = small, poorly fitted or top-dose-only effect, or effect the other way; inactive = flat fitted curve, though single readings scatter.
test system: Tov-21-G; assay: Primary qHTS to identify gynecologic anti-cancer compounds using libraries of approved drugs and bioactive compounds (AID 1345084); settings: Gynecologic cancer cell panel viability, ATPlite luminescence, 48 h; series mostly up to 57.5 µM; activity change, negative = cytotoxicity: at the top concentration; also: nearly all actives have a fitted effect of over 55% in size
Summary of the method: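 Five-point cytotoxicity, 48 h drug exposure at 37 C, 5% CO2, on cells seeded 16 h beforehand. ATP content read by ATPlite luminescence.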
% is scaled to controls: 0 for no effect and ±100 for the full control effect.

Structure (SMILES) | activity change, negative = cytotoxicity
CC1(C)CC[C@]2(C(=O)O[C@@H]3O[C@H](CO)[C@@H](O)[C@H](O)[C@H]3O)CC[C@]3(C)C(=CCC4[C@@]5(C)CC[C@H](OC6OC(C(=O)O)C(OC7OC(CO)C(O)C(O)C7O)C(O)C6O)C(C)(C)C5CC[C@]43C)C2C1 (stereo not given in full) | 2.32% [at 11.6 µM] (inactive)
COc1cccc(CN(C(=O)CC(C)(C)C)C2CC(C(=O)N3CCNCC3)N(Cc3ccc4c(c3)OCO4)C2)c1 (stereo not given) | 2.78% (inactive)
C/C=C(/C)C(=O)OC1CC(C)(C)CC2C3=CCC4C5(C)CCC(OC6OC(C)C(OC7OC(C(=O)O)C(O)C(OC8OC(CO)C(O)C(O)C8OC8OC(CO)C(O)C(O)C8O)C7O)C(O)C6O)C(C)(C)C5CCC4(C)C3(C)C(OC(=O)/C=C/C=C/C=C/CCC)C(OC(C)=O)C12CO (stereo not given) | -0.72% [at 6.55 µM] (inactive)
Cc1ccc(-c2c(-c3nn(C)c4ncnc(N5CC[C@H](N6CCCCC6)C5)c34)cnn2C)cc1 | -3.61% (inactive)
O=C(O)c1cc(O[C@@H]2O[C@H](CO)[C@@H](O)[C@H](O)[C@H]2O)ccc1O | -2.05% [at 38.5 µM] (inactive)
Nc1nc(COC(=O)c2ccc([N+](=O)[O-])cc2)nc(Nc2ccccc2)n1 | 15.6% (inactive)
C[C@@H]1O[C@@H](O[C@H]2[C@H](O[C@H]3[C@H](O[C@H]4CC[C@@]5(C)C(CC[C@]6(C)C5CC=C5[C@@H]7CC(C)(C)C[C@@H](O)[C@]7(C)CC[C@]56C)[C@@]4(C)CO)O[C@H](C(=O)O)[C@@H](O)[C@@H]3O)O[C@H](CO)[C@H](O)[C@@H]2O)[C@H](O)[C@H](O)[C@H]1O (stereo not given in full) | 5.74% [at 11.6 µM] (inactive)
COc1cc(CO)ccc1O[C@@H]1O[C@H](CO)[C@@H](O)[C@H](O)[C@H]1O | 7.71% [at 38.5 µM] (inactive)
COC(=O)c1c(CC=C(C)C)c(OC2OC(CO)C(O)C(O)C2O)c2ccccc2c1OC1OC(CO)C(O)C(O)C1O (stereo not given) | 0.606% [at 25.3 µM] (inactive)
COc1ccc(C2(O)c3c(ccc4c3OC(C)(CCC=C(C)C)C=C4)NC(=O)C2OC)cc1 (stereo not given) | -4.47% [at 25.3 µM] (inactive)
Cc1ccc(C)c(NC(=O)CNS(=O)(=O)c2ccc3[nH]c(=O)oc3c2)c1 | 16.2% (inactive)
CO[C@H]1c2cc(C(C)C)c(O)c(O)c2[C@@]23CCCC(C)(C)C2[C@@H]1OC3=O (stereo not given in full) | -3.29% [at 38.5 µM] (inactive)
COc1cc(C(C)=O)ccc1O[C@@H]1O[C@H](CO[C@@H]2OC[C@@H](O)[C@H](O)[C@H]2O)[C@@H](O)[C@H](O)[C@H]1O | -0.601% [at 25.3 µM] (inactive)
COC(=O)c1[nH]c(=O)c2ccccc2c1-c1ccc[nH]1 | -10.4% (inactive)
CN[C@H](CNC(=O)N1CCC[C@@H]([C@@H](OCCNC(=O)OC)c2cccc(Cl)c2)C1)C[C@H]1CCCOC1 | 2.64% (inactive)
O=C(O)CCc1cc2ccoc2cc1O[C@@H]1O[C@H](CO)[C@@H](O)[C@H](O)[C@H]1O | -2.56% [at 38.5 µM] (inactive)
CC(C)[C@@H](C(=O)O)N1Cc2c(cc(O)c3c2O[C@]2(C3)[C@H](C)CCC3C(C)(C)[C@H](O)[C@H](O)C[C@@]32C)C1=O (stereo not given in full) | -3.11% [at 25.3 µM] (inactive)
CCOC(=O)CSc1nc2c(sc3ccccc32)c(=O)n1CCCN1CCCC1 | -5.09% (inactive)

Structure (SMILES) | activity change, negative = cytotoxicity
CC1CCC2(C(=O)O)CCC3(C)C(=CCC4C5(C)CCC(O)C(C)(C(=O)O)C5CCC43C)C2C1(C)O (stereo not given) | 1.81% [at 25.3 µM] (inactive)
Cc1ccccc1N1CCN(S(=O)(=O)C[C@]23CC[C@H](C[C@@H]2NC(=O)[C@@H](N)CCS(C)(=O)=O)C3(C)C)CC1 | 2.05% (inactive)
C/C=C(\C)C(=O)OCC1OC(OCC2OC(OC3(CO)OC(CO)C(O)C3O)C(O)C(O)C2O)C(O)C(O)C1O (stereo not given) | -10.1% [at 25.3 µM] (inactive)
COc1ccc(/C=C/C(=O)O[C@@H]2[C@@H](OC(C)=O)[C@@H](OC(C)=O)[C@H](O[C@H]3[C@@H]4C=CO[C@@H](O[C@@H]5O[C@H](CO)[C@@H](O)[C@H](O)[C@H]5O)[C@@H]4[C@@]4(CO)O[C@@H]34)O[C@H]2C)cc1 | 9.78% [at 25.3 µM] (inactive)
CC1=C2C[C@@]3(C)[C@@H](CCC[C@@H]3C)C[C@@]2(O)OC1=O | 0.976% (inactive)
COC(=O)/C=C/c1ccc(O[C@@H]2O[C@H](CO)[C@@H](O)[C@H](O)[C@H]2O)cc1 | -11.5% [at 38.5 µM] (inactive)
FC(F)(F)Oc1ccc(-c2ccc3nnc(C(F)(F)F)n3c2)cc1 | 6.03% (inactive)
C=C(C(=O)O)C1CC(OC(=O)CC(C)CC)C2(C)CCCC(=C)C2C1 (stereo not given) | -0.476% [at 38.5 µM] (inactive)
CC(C)(O)C1CC=C(C(=O)OC[C@H]2O[C@@H](OC(=O)C3=CCC(C(C)(C)O)CC3)[C@H](O)[C@@H](O)[C@@H]2O)CC1 (stereo not given in full) | 2.72% [at 25.3 µM] (inactive)
C[C@@H]1O[C@@H](O[C@@H]2[C@@H](O)[C@H](O[C@@H]3[C@@H](O)[C@@H](O)[C@H](O[C@H]4[C@H](OC(=O)[C@]56CCC(C)(C)C[C@H]5C5=CCC7[C@@]8(C)C[C@H](O)[C@H](O[C@@H]9O[C@H](C(=O)O)[C@@H](O)[C@H](O)[C@H]9O)[C@@](C)(CO)C8[C@H](O)C[C@@]7(C)[C@]5(C)C[C@H]6O)O[C@@H](CO)[C@@H]4O)O[C@H]3C)OC[C@H]2O)[C@H](O)[C@H](O)[C@H]1O (stereo not given in full) | 2.22% [at 6.55 µM] (inactive)
O=C(O)c1cccc(C(=O)CCC2OC(n3cnc4c(=O)[nH]cnc43)C(O)C2O)c1 (stereo not given) | -0.621% [at 25.3 µM] (inactive)
CC1(CO)CCCC2(C)C1C(OC(=O)c1ccccc1)CC1C(=O)OCC12O (stereo not given) | 5.21% [at 38.5 µM] (inactive)
CC1C2=CC(=O)OC2(O)CC2C1C(O)CC1C(C)(CO)CCCC21C (stereo not given) | -2.6% [at 38.5 µM] (inactive)
COc1cc2c(cc1OC)N1C(=O)C[C@@]34C=CC[N@+]5([O-])CC[C@H]2[C@H](CC3)[C@@]145 | 1.31% [at 38.5 µM] (inactive)
CCCN1CCC[C@@H](c2cccc(S(C)(=O)=O)c2)C1 | 3.19% (inactive)
CC1CCC2(C(=O)OC3OC(CO)C(O)C(O)C3O)CCC3(C)C(=CCC4C5(C)CCC(O)C(C)(CO)C5CCC43C)C2C1(C)O (stereo not given) | 6.04% [at 25.3 µM] (inactive)
COc1ccc(Oc2c(Cl)cnn(C3c4ccccc4-c4ccccc43)c2=O)cc1 | -0.174% (inactive)
